Results from ChEMBL document CHEMBL4513216, “Probing the Open Global Health Chemical Diversity Library for Multistage-Active Starting Points for Next-Generation Antimalarials” (ACS Infect Dis, 2020).
Screen size: about 69,000 compounds; about 8,600 (12%) showed an effect of 50% or more. The sample holds strong results, similar compounds and a random draw of the others, so the mix is not that of the screen.

The molecules below were run on Plasmodium berghei (assay: Screen against P. berghei liver stage (PbLuc), transformed with Luciferase, at 10uM). Settings: tested at 10 uM.
Format: functional, HepG2

| Structure (SMILES) | INHIBITION |
| --- | --- |
| CCNC(=O)NC(=O)CN1CCCC1c1nc(C2CCCCC2)co1 (stereo unspecified) | 10.8% |
| C=C(C)COc1ccccc1CN1CCC(NC(C)=O)CC1 | 19.4% |
| CCCc1nc(CNC(=O)Cc2cc(C)no2)cs1 | 31.6% |
| O=C(c1ccccc1F)N1C[C@H]2CCC[C@@]2(COCc2ccncc2)C1 | 15.4% |
| Cc1cc(-c2ccc(=O)n(CCNC(=O)C3CC3)n2)c(C)o1 | -21.2% |
| Cc1noc(C)c1CNc1cccc(C(=O)N(C)c2ccccc2)c1 | 59.1% |
| CC1CCN(S(=O)(=O)N2CCCN(CC3CCCO3)CC2)CC1 (stereo unspecified) | 38% |
| CC(SCc1cc(Br)cc2cccnc12)C(N)=O (stereo unspecified) | 58.1% |
| CCn1ncc2c1C(COCC1CC1)CN(S(=O)(=O)N(C)C)C2 (stereo unspecified) | 35.1% |
| CS(=O)(=O)c1cccc(C(N)c2ccc(F)c(F)c2)c1 (stereo unspecified) | -15% |
| O=C(CCn1cncn1)N1C[C@@H]2CC[C@H]1CN(Cc1ccncc1)C2 | 22.4% |
| CNc1cc(C)nc(C2CN(Cc3cc[nH]n3)CCO2)c1 (stereo unspecified) | 67.7% |
| CC1(C)COCCN1C(=O)Cc1cc(Cl)c2c(c1)OCCO2 | -117% |
| COC(=O)C1C=CCN1C(=O)c1cc(COc2ccccc2)[nH]n1 (stereo unspecified) | 9.41% |
| Cc1cccc(CN2CCc3nnc(CO)n3CC2)n1 | 27.4% |
| Cc1occc1CNC(=O)C1(C)CCCN1C(=O)c1ccccc1 (stereo unspecified) | 28.7% |
| O=C(Cc1ccccn1)N1CCC2(CC1)CN(c1ccccn1)CCO2 | 21.7% |
| CN(Cc1nnc(C2CC2)n1C)C1CCN(CCc2ccncc2)C1 (stereo unspecified) | -11.2% |
| CCc1ccc(C(N)c2cccc(S(C)(=O)=O)c2)cc1 (stereo unspecified) | 48.1% |
| N#CCCN(C(=O)CN1CCCC1c1cccs1)c1ccccc1F (stereo unspecified) | 13.833% |
| CNc1cc2c(nn1)CCN(C(=O)c1ccoc1)C2 | 51.3% |
| O=C1CC2(CCN(Cc3ccoc3)C2)CN1c1ccc2c(c1)OCO2 (stereo unspecified) | 60.3% |

| Structure (SMILES) | INHIBITION |
| --- | --- |
| COc1ccc(CN2Cc3nnn(C)c3C(COCCN(C)C)C2)cc1 (stereo unspecified) | 16.4% |
| CCCn1nnnc1COC(=O)C1COc2ccc(Cl)cc2C1 (stereo unspecified) | 32.3% |
| COc1ccc(C2=Nn3c(CCCN)nnc3-c3ccccc3C2)cc1 | 18.4% |
| CCN(CC)c1ccc2ccc(C(=O)NC3CC3)cn12 | 24.6% |
| Cc1ccc(CN2CC(O)CN(C(=O)C3CC3)CC2=O)cc1 (stereo unspecified) | 7.85% |
| COc1ccccc1N1CCN(C(=O)COc2c(C)occc2=O)CC1 | 1.04% |
| CCCn1cc(-c2cc(C(=O)N(C)C)c3ccc(C)cc3n2)cn1 | 8.845% |
| Cc1ccccc1N1CCN(c2ccncn2)C(C)C1 (stereo unspecified) | 63.2% |
| CS(=O)(=O)NCCCN1CCCC1c1ccsc1 (stereo unspecified) | -5.25% |
| O=C(NCCCN1CCOCC1)c1ccc(-c2ccccc2)[nH]c1=O | 41.4% |
| CCc1csc(CNCC(=O)Nc2ccc(Cl)c(C)c2)n1 | 49% |
| Cc1nc(CN2CCCC(Nc3ncnc4ccsc34)C2)no1 (stereo unspecified) | 79.1% |
| Cc1nc2n(n1)CC(NCc1cnn(-c3ccccc3)n1)CC2 (stereo unspecified) | -39.4% |
| O=C1CN(C(=O)C2CCCCC2)CC(O)CN1Cc1ccco1 (stereo unspecified) | -11.1% |
| CS(=O)(=O)NCCNC(=O)Cc1ccc(Br)s1 | -62.1% |
| COC(=O)c1cc2c(=O)n(C3CCCC3)ccc2nc1C | 46.1% |
| COCCN1CC2(CCN(C(=O)c3ccno3)CC2)c2ccccc21 | -14.7% |
| Cc1cc(=O)c2ccccc2n1CC1CCCN(C)C1 (stereo unspecified) | -9.92% |
| Cn1nnnc1SCC(=O)N1CCN(C(=O)C2CC2c2cccs2)CC1 (stereo unspecified) | -40.4% |
| CN(CCCc1cnn(C)c1)C(=O)C1CCC(=O)N(C2CCCC2)C1 (stereo unspecified) | -7.85% |
| Cn1cccc1CN(C(=O)CC(CC(=O)O)c1cccs1)C1CC1 (stereo unspecified) | -42.1% |
| COc1ccc(C(N)=O)cc1NCc1noc(-c2ccsc2)n1 | 9.06% |

| Structure (SMILES) | INHIBITION |
| --- | --- |
| CCCNC(c1ccc(F)cc1)c1cccnc1 (stereo unspecified) | 42.1% |
| CS(=O)(=O)CCCN1CCSCC1c1ccc(Cl)cc1 (stereo unspecified) | 31.9% |
| COc1ccc(C(=O)COc2coc(CN3CCCCC3)cc2=O)cc1 | 44.9% |
| COCCN1CCCn2c(nc(Cn3cncn3)cc2=O)C1 | 13.6% |
| O=C1CC2(CCN(Cc3ccsc3)C2)CN1c1ccc2c(c1)OCO2 (stereo unspecified) | 55.5% |
| CCOCCCn1c(NC(=O)c2cnn(C)c2)nc2ccccc21 | -4.73% |
| CN(C)CCN1CCCC12CCN(Cc1nccn1C)CC2 | 70.2% |
| CCCNC(=O)c1cc(OC)c(OC)cc1N(C)S(C)(=O)=O | 24.9% |
| Cc1ccc(CN2CCC3(CCC3NC(=O)c3ccn(C)c3)CC2)s1 (stereo unspecified) | -6.39% |
| CCOc1ccc(NC(=O)N(CCC#N)Cc2ccccn2)cc1F | -1.95% |
| COc1cc(NC(=O)c2ccc(CN3CC[C@H](O)C3)cc2)cc(OC)c1 | 67.6% |
| Cc1cc(C2CCCN2CC(=O)N(CCC#N)c2ccccc2F)on1 (stereo unspecified) | 26.8% |
| Cc1ncsc1C(=O)NCc1cccs1 | 35.8% |
| Cn1cnc2cc(CCC(=O)Nc3n[nH]c(C4CC4)n3)ccc21 | 41.5% |
| CCCc1n[nH]c(C2CN(Cc3nnc(C4CCC4)o3)CCO2)n1 (stereo unspecified) | -25.8% |
| O=C1CSC(c2ccc(F)c(Cl)c2)c2c(n(C3CCOCC3)[nH]c2=O)N1 (stereo unspecified) | 72.8% |
| CN(C)C(=O)c1ccc(C2CCCN2C(=O)c2cccc3c2OCC3)s1 (stereo unspecified) | 81.1% |
| CNS(=O)(=O)c1ccc(CNC(=O)NCC2CCOC2)cc1 (stereo unspecified) | 21.9% |
| CCOCCC(=O)NCC(C)c1ccsc1 (stereo unspecified) | 32% |
| Cc1nc(-c2ccsc2)ccc1C(=O)NC(C)CN1CCOCC1 (stereo unspecified) | -4.43% |
| Cc1ccc(C)c(-n2cc(CN3CCOCC3)c(-c3ccccc3)n2)c1 | 33.4% |
| O=C(c1ccc(Cl)s1)N1CCC2(CNS(=O)(=O)c3cnccc3O2)C1 (stereo unspecified) | 21.7% |
